Results taken from PubChem BioAssay (NCI).
Compounds without any hit were thinned out: in the full panel of roughly 79,000, 15% have a hit. Unmarked numbers belong to inactive results. Active and inactive are the calls of the source. Cut-off read from the data, not from the text of the source: active = growth inhibition above about 70%; inactive = the rest.

Key:
[1] = NCI Yeast Anticancer Drug Screen. Data for the rad14 strain (AID 159);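 note: 0% = growth of vehicle-treated control cultures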; details: S. cerevisiae rad14 strain growth inhibition, hits give high values
Method in brief: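 Readout: yeast growth inhibition, referenced to vehicle-only cultures. Strain bears a defined alteration in DNA damage repair.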

[2] = NCI Yeast Anticancer Drug Screen. Data for the sgs1 mgt1 strain (AID 161);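 note: 0% = growth of cultures given vehicle only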; details: S. cerevisiae sgs1 mgt1 strain, hits give high values
Method in brief: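 Mutant yeast exposed to compound; growth scored against vehicle-only wells.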

[3] = NCI Yeast Anticancer Drug Screen. Data for the CLN2oe strain (AID 163);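 note: 0% = growth of vehicle-only control cultures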; details: S. cerevisiae CLN2oe strain, hits give high values
Method in brief: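 Inhibition relative to vehicle-treated yeast is reported. Cells: strain with genetic alteration in cell-cycle control, grown with compound.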

[4] = NCI Yeast Anticancer Drug Screen. Data for the cln2 rad14 strain (AID 165);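 note: 0% = growth equal to vehicle treated cultures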; details: S. cerevisiae cln2 rad14 strain, hits give high values
Method in brief: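 Each compound was tested on cln2 rad14 yeast. Inhibition of growth was calculated against vehicle-exposed controls.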

[5] = NCI Yeast Anticancer Drug Screen. Data for the bub3 strain (AID 167); details: S. cerevisiae bub3 mutant strain, hits give high values
Method in brief: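 Part of a panel of yeast mutants defective in DNA damage repair or cell cycle regulation. Each strain is grown with compound, and inhibition is calculated relative to solvent-treated cultures.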

[6] = NCI Yeast Anticancer Drug Screen. Data for the wt2 strain (AID 169);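 note: 0% = growth of vehicle-treated yeast cultures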; details: S. cerevisiae wt2 strain growth inhibition, hits give high values
Method in brief: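 Inhibition of yeast growth was determined after compound treatment, normalised to controls receiving only vehicle.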

[7] = NCI Yeast Anticancer Drug Screen. Data for the mlh1 strain (AID 171);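 note: 0% = growth of vehicle-treated control cultures of the same strain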; details: S. cerevisiae mlh1 strain growth inhibition, hits give high values
Method in brief: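 Vehicle-normalised growth inhibition of a repair- or checkpoint-altered yeast strain following compound treatment.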

[8] = NCI Yeast Anticancer Drug Screen. Data for the sgs1 strain (AID 173);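 note: 0% = growth of vehicle-only control cultures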; details: S. cerevisiae sgs1 mutant, hits give high values
Method in brief: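 Screen format: yeast with repair or checkpoint alterations, compound exposure, growth read relative to vehicle.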

[9] = NCI Yeast Anticancer Drug Screen. Data for the rad18 strain (AID 177); details: S. cerevisiae rad18 mutant growth inhibition, hits give high values
Method in brief: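 Test articles were incubated with altered yeast defective in DNA damage repair. Results are given as inhibition of growth versus vehicle.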

[10] = NCI Yeast Anticancer Drug Screen. Data for the rad52 strain (AID 147);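 note: 0% = growth of vehicle-treated control cultures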; details: S. cerevisiae rad52 mutant growth inhibition, hits give high values
Method in brief: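 Vehicle-treated cultures served as the reference for growth inhibition of compound-exposed yeast bearing a DNA repair mutation.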

[11] = NCI Yeast Anticancer Drug Screen. Data for the rad50EPP+ strain (AID 151);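 note: 0% = growth of vehicle-treated control cultures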; details: S. cerevisiae rad50 mutant strain, hits give high values
Method in brief: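 In this screen, rad50EPP+ yeast were exposed to compounds. Growth inhibition was scored against vehicle-treated controls.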

[12] = NCI Yeast Anticancer Drug Screen. Data for the mgt1 strain (AID 153); details: S. cerevisiae mgt1 mutant growth inhibition, hits give high values
Method in brief: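 mgt1 strain exposed; growth vs vehicle control recorded as inhibition.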

[13] = NCI Yeast Anticancer Drug Screen. Data for the rad50 strain (AID 155);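 note: 0% = growth of vehicle-only cultures of the same strain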; details: S. cerevisiae rad50 strain growth inhibition, hits give high values
Method in brief: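 Cells are treated with compound, grown, and their growth is then scored against vehicle-only cultures of the same repair-deficient yeast strain.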

[14] = NCI Yeast Anticancer Drug Screen. Data for the mec2-1 strain (AID 157); details: S. cerevisiae mec2-1 strain, hits give high values
Method in brief: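 Vehicle-treated cultures served as reference for growth inhibition of compound-exposed mec2-1 yeast.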

[15] = NCI Yeast Anticancer Drug Screen. Data for the mlh1 rad18 strain (AID 175); details: S. cerevisiae mlh1 rad18 strain growth inhibition, hits give high values
Method in brief: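 Vehicle-treated cultures served as the reference for growth inhibition in a yeast strain carrying DNA damage repair alterations exposed to each compound.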

[16] = at 5.0 µM (retest, dose inferred, filed as 0.5)
[17] = at 50.0 µM (retest, dose inferred, filed as 5.0)

C/C(CCl)=N/NC1=NC(c2ccccc2Cl)P(=O)(NCCCNP2(=O)SC(N/N=C(/C)CCl)=NC2c2ccccc2Cl)S1 (stereo not given)
growth inhibition ([1]; at 100.0 µM): 5%
growth inhibition [2, 16]: -2%
growth inhibition [2, 17]: 51%
growth inhibition ([2]; at 50.0 µM): 93.2% (active)
growth inhibition ([3]; at 1.2 µM): -13%
growth inhibition ([3]; at 3.7 µM): -4%
growth inhibition ([3]; at 11.0 µM): -1%
growth inhibition ([3]; at 33.0 µM): -16%
growth inhibition ([3]; at 100.0 µM): -22%
growth inhibition [4, 16]: -18%
growth inhibition [4, 17]: -4%
growth inhibition ([4]; at 50.0 µM): 92.3% (active)
growth inhibition ([5]; at 1.2 µM): 0%
growth inhibition ([5]; at 3.7 µM): -5%
growth inhibition [5, 16]: -32%
growth inhibition ([5]; at 11.0 µM): 0%
growth inhibition ([5]; at 33.0 µM): 25%
growth inhibition [5, 17]: 61%
growth inhibition ([5]; at 50.0 µM): 95.2% (active)
growth inhibition ([5]; at 100.0 µM): 18%
growth inhibition ([6]; at 1.2 µM): 0%
growth inhibition ([6]; at 3.7 µM): -2%
growth inhibition ([6]; at 11.0 µM): -2%
growth inhibition ([6]; at 33.0 µM): 17%
growth inhibition ([6]; at 100.0 µM): 13%
growth inhibition ([7]; at 1.2 µM): -2%
growth inhibition ([7]; at 3.7 µM): 3%
growth inhibition ([7]; at 11.0 µM): 4%
growth inhibition ([7]; at 33.0 µM): 22%
growth inhibition ([7]; at 100.0 µM): 16%
growth inhibition ([8]; at 1.2 µM): 0%
growth inhibition ([8]; at 3.7 µM): -2%
growth inhibition ([8]; at 11.0 µM): 0%
growth inhibition ([8]; at 33.0 µM): 19%
growth inhibition ([8]; at 100.0 µM): 16%
growth inhibition ([9]; at 1.2 µM): 1%
growth inhibition ([9]; at 3.7 µM): 10%
growth inhibition ([9]; at 11.0 µM): 9%
growth inhibition ([9]; at 33.0 µM): 27%
growth inhibition ([9]; at 100.0 µM): 23%

NCCc1ccc(OCc2ccccc2)c(OCc2ccccc2)c1
growth inhibition ([10]; at 1.2 µM): -8%
growth inhibition ([10]; at 3.7 µM): -5%
growth inhibition ([10]; at 11.0 µM): -6%
growth inhibition ([10]; at 33.0 µM): 72% (active)
growth inhibition ([10]; at 100.0 µM): 92% (active)
growth inhibition ([11]; at 1.2 µM): -15%
growth inhibition ([11]; at 3.7 µM): -9%
growth inhibition ([11]; at 11.0 µM): -19%
growth inhibition ([11]; at 33.0 µM): 11%
growth inhibition ([11]; at 100.0 µM): 83% (active)
growth inhibition ([12]; at 1.2 µM): 2%
growth inhibition ([12]; at 3.7 µM): 13%
growth inhibition ([12]; at 11.0 µM): 56%
growth inhibition ([12]; at 33.0 µM): 97% (active)
growth inhibition ([12]; at 100.0 µM): 98% (active)
growth inhibition ([13]; at 1.2 µM): 16%
growth inhibition ([13]; at 3.7 µM): 17%
growth inhibition [13, 16]: 43%
growth inhibition ([13]; at 11.0 µM): 35%
growth inhibition ([13]; at 33.0 µM): 90% (active)
growth inhibition [13, 17]: 90% (active)
growth inhibition ([13]; at 50.0 µM): 91.7% (active)
growth inhibition ([13]; at 100.0 µM): 96% (active)
growth inhibition ([14]; at 1.2 µM): 0%
growth inhibition ([14]; at 3.7 µM): 3%
growth inhibition [14, 16]: 35%
growth inhibition ([14]; at 11.0 µM): 8%
growth inhibition ([14]; at 33.0 µM): 92% (active)
growth inhibition [14, 17]: 96% (active)
growth inhibition ([14]; at 50.0 µM): 91.5% (active)
growth inhibition ([14]; at 100.0 µM): 98% (active)
growth inhibition ([1]; at 1.2 µM): -27%
growth inhibition ([1]; at 3.7 µM): -21%
growth inhibition ([1]; at 11.0 µM): -3%
growth inhibition ([1]; at 33.0 µM): 94% (active)
growth inhibition ([1]; at 100.0 µM): 97% (active)
growth inhibition [2, 16]: -16%
growth inhibition [2, 17]: 97% (active)
growth inhibition ([3]; at 1.2 µM): -1%
growth inhibition ([3]; at 3.7 µM): 3%
growth inhibition ([3]; at 11.0 µM): -5%
growth inhibition ([3]; at 33.0 µM): 41%
growth inhibition ([3]; at 100.0 µM): 97% (active)
growth inhibition [4, 16]: 36%
growth inhibition [4, 17]: 82% (active)
growth inhibition ([5]; at 1.2 µM): 12%
growth inhibition ([5]; at 3.7 µM): 20%
growth inhibition [5, 16]: -17%
growth inhibition ([5]; at 11.0 µM): 35%
growth inhibition ([5]; at 33.0 µM): 87% (active)
growth inhibition [5, 17]: 92% (active)
growth inhibition ([5]; at 100.0 µM): 96% (active)
growth inhibition ([6]; at 1.2 µM): -15%
growth inhibition ([6]; at 3.7 µM): -12%
growth inhibition ([6]; at 11.0 µM): 37%
growth inhibition ([6]; at 33.0 µM): 95% (active)
growth inhibition ([6]; at 100.0 µM): 97% (active)
growth inhibition ([7]; at 1.2 µM): -38%
growth inhibition ([7]; at 3.7 µM): -12%
growth inhibition ([7]; at 11.0 µM): 43%
growth inhibition ([7]; at 33.0 µM): 95% (active)
growth inhibition ([7]; at 100.0 µM): 96% (active)
growth inhibition ([8]; at 1.2 µM): -8%
growth inhibition ([8]; at 3.7 µM): -5%
growth inhibition ([8]; at 11.0 µM): 51%
growth inhibition ([8]; at 33.0 µM): 95% (active)
growth inhibition ([8]; at 100.0 µM): 96% (active)
growth inhibition [15, 16]: 24%
growth inhibition [15, 17]: 96% (active)
growth inhibition ([15]; at 50.0 µM): 90.2% (active)
growth inhibition ([9]; at 1.2 µM): 2%
growth inhibition ([9]; at 3.7 µM): 15%
growth inhibition ([9]; at 11.0 µM): 45%
growth inhibition ([9]; at 33.0 µM): 91% (active)
growth inhibition ([9]; at 100.0 µM): 94% (active)

Cc1ccc(P(c2ccc(C)cc2)c2ccc(C)cc2)cc1
growth inhibition ([13]; at 1.2 µM): 16%
growth inhibition ([13]; at 3.7 µM): 26%
growth inhibition [13, 16]: 57%
growth inhibition ([13]; at 11.0 µM): 25%
growth inhibition ([13]; at 33.0 µM): 33%
growth inhibition [13, 17]: 96% (active)
growth inhibition ([13]; at 50.0 µM): 37.7%
growth inhibition ([13]; at 100.0 µM): 36%
growth inhibition ([14]; at 1.2 µM): -3%
growth inhibition ([14]; at 3.7 µM): -2%
growth inhibition [14, 16]: 58%
growth inhibition ([14]; at 11.0 µM): 2%
growth inhibition ([14]; at 33.0 µM): 24%
growth inhibition [14, 17]: 98% (active)
growth inhibition ([14]; at 50.0 µM): 9.9%
growth inhibition ([14]; at 100.0 µM): 32%
growth inhibition [2, 16]: 7%
growth inhibition [2, 17]: 43%
growth inhibition ([2]; at 50.0 µM): 39.2%
growth inhibition [4, 16]: 69%
growth inhibition [4, 17]: 44%
growth inhibition ([4]; at 50.0 µM): 35.9%
growth inhibition ([5]; at 1.2 µM): 20%
growth inhibition ([5]; at 3.7 µM): 43%
growth inhibition [5, 16]: 43%
growth inhibition ([5]; at 11.0 µM): 57%
growth inhibition ([5]; at 33.0 µM): 78% (active)
growth inhibition [5, 17]: 88% (active)
growth inhibition ([5]; at 50.0 µM): 75.8% (active)
growth inhibition ([5]; at 100.0 µM): 75% (active)
growth inhibition [15, 16]: 49%
growth inhibition [15, 17]: 97% (active)
growth inhibition ([15]; at 50.0 µM): 26.4%

c1ccc2c(NCCCCCCNc3c4ccccc4nc4ccccc34)c3ccccc3nc2c1
growth inhibition [13, 16]: 68%
growth inhibition [13, 17]: 89% (active)
growth inhibition ([13]; at 50.0 µM): 75.4% (active)
growth inhibition [14, 16]: 43%
growth inhibition [14, 17]: 80% (active)
growth inhibition ([14]; at 50.0 µM): 73.5% (active)
growth inhibition [2, 16]: 54%
growth inhibition [2, 17]: 83% (active)
growth inhibition ([2]; at 50.0 µM): 61.5%
growth inhibition [4, 16]: 20%
growth inhibition [4, 17]: 57%
growth inhibition ([4]; at 50.0 µM): 8.4%
growth inhibition [5, 16]: 56%
growth inhibition [5, 17]: 88% (active)
growth inhibition ([5]; at 50.0 µM): 73.1% (active)
growth inhibition [15, 16]: 61%
growth inhibition [15, 17]: 83% (active)
